# Measurements as given in the supplement of paper PMC10720658.
# ± gives the standard deviation of the averaged measurements.
# System: AEK1 (Tb927.3.2440)
# Test: percent reduction in TR-FRET probe signal relative to DMSO control; higher = stronger displacement of ATP-site probe (binding)
# Details: 1 µM; incubation time 1 h
row,SMILES,percent reduction in TR-FRET probe signal
1,CN1CCN(c2nc(C3=C(c4c[nH]c5ccccc45)C(=O)NC3=O)c3ccccc3n2)CC1 [Sotrastaurin],-7.1 ± 1.4%
2,CN1CC[C@@H](c2c(O)cc(O)c3c(=O)cc(-c4ccccc4Cl)oc23)[C@@H]1CO.Cl,4 ± 2.6%
3,C[C@@H](N)[C@H]1CC[C@H](C(=O)Nc2ccncc2)CC1.Cl.Cl,2.66 ± 6.8%
4,C[C@@H]1CCN(C(=O)CC#N)C[C@@H]1N(C)c1ncnc2[nH]ccc12.O=C(O)CC(O)(CC(=O)O)C(=O)O,-1.47 ± 8.1%
5,CC(C)(C)c1ccc(S(=O)(=O)/C=C/C#N)cc1,-17 ± 7.6%
6,O=C(c1cccc(Cl)c1F)N1CCN(Cc2cccc(Nc3nccs3)n2)CC1,6.09 ± 13%
7,CN1CCN(C2CCN(C(=O)Nc3cc(Oc4ccc(NC(=O)C5(C(=O)Nc6ccc(F)cc6)CC5)c(F)c4)ccn3)CC2)CC1 [Golvatinib (E7050)],0.527 ± 8%
8,CC(C)(C)NS(=O)(=O)c1cncc(-c2cc(F)c3nc(N)nn3c2)c1,-7.77 ± 4.5%
9,CO[C@H]1CC[C@H](N2C(=O)CNc3ncc(-c4ccc(C(C)(C)O)nc4)nc32)CC1,-4.45 ± 1.6%
10,CN1CC[C@H](c2c(O)cc(O)c3c(=O)cc(-c4ccccc4Cl)oc23)[C@H](O)C1 [Flavopiridol (Alvocidib)],-2.55 ± 4.6%
11,C[C@@H](Oc1cc(-c2cnn(C3CCNCC3)c2)cnc1N)c1c(Cl)ccc(F)c1Cl,35.4 ± 13%
12,"CC[C@H](CO)Nc1nc(NCc2ccccc2)c2ncn(C(C)C)c2n1 [Roscovitine (Seliciclib,CYC202)]",-4.47 ± 5.4%
